The values below come from the antibiotic and cytotoxicity screens of Wong et al. (2023).

Hit rate of the full screen: of about 39,000 compounds, about 3,300 (8.5%) were called active. Only a selection was taken, and actives are over-represented in it overall.

The test system of the assay is HepG2. Nature of the assay: cytotoxicity call (relative viability < 0.9). Conditions: 10 µM.
For `O=C(OC1CC2CCC(C1)[N+]21CCCC1)C(O)(c1ccccc1)c1ccccc1.[Cl-]` (stereo not drawn), the cytotoxicity call was “inactive”.
For the compound `O=C(O)C(Cl)Cl`, the cytotoxicity call was “inactive”.
Regarding `Cc1cc(C)nc(NC2=NCCN2)n1`, the cytotoxicity call is “inactive”.
The value for `CN(CC[C@@H](N)CC(=O)N[C@H]1C=C[C@H](n2ccc(N)nc2=O)O[C@@H]1C(=O)O)C(=N)N` was “inactive”.
With `CC1CCC2C(C)C(=O)OC3OC4(C)CCC1C32OO4` (stereo not drawn) the entry was “inactive”; with `NCCNC[C@@H](N)CCCNC(N)=N[N+](=O)[O-].O=CC(F)(F)F`, “inactive”; with `CN1C(=O)/C(=C/c2cn(CC(=O)N3CCOCC3)c3ccccc23)C(=O)NC1=S`, “inactive”.
With `Cc1cc(CCN)on1` the entry was “inactive”; with `COCCN1[C@@H]2CC[C@H]1CN(c1ncccn1)C2`, “inactive”.
Turning to `Cc1nc(-c2ccc(-c3ccc(C(=O)N4CCc5cc6c(cc54)C4(CCN(C)CC4)CO6)cc3)c(C)c2)no1`, the cytotoxicity call was “active”.
The value for `CC(C)c1csc(CCN)n1` was “inactive”; that for `c1ccc2sc(C3(N4CCCC4)CCCCC3)cc2c1` was “inactive”.
With `CN1CCN(c2nc(=O)c3c([nH]2)CCCC3)CC1` the entry was “inactive”.
The value for `CN(C)[C@@H]1C(=O)[C@H](C(N)=O)C(=O)[C@@]2(O)C(=O)[C@@H]3C(=O)c4c(O)cccc4[C@@](C)(O)[C@H]3C[C@@H]12` was “inactive”; that for `C[C@@H]1CC[C@@]2(OC1)O[C@H]1C[C@H]3[C@@H]4CC=C5C[C@@H](O[C@@H]6O[C@H](CO)[C@@H](O[C@@H]7O[C@@H](C)[C@H](O)[C@@H](O)[C@H]7O)[C@H](O)[C@H]6O[C@@H]6O[C@@H](C)[C@H](O)[C@@H](O)[C@H]6O)CC[C@]5(C)[C@H]4CC[C@]3(C)[C@H]1[C@@H]2C` was “active”; that for `C[C@]12CC/C(=N\OCCN)C[C@@H]1C(=O)C[C@@H]1[C@@H]2CC[C@]2(C)C(=O)CC[C@@H]12` was “inactive”.
Regarding `CCCCS(=O)(=O)N1C[C@H]2CNC[C@@H]2C1`, the cytotoxicity call is “inactive”.
The value for `CCC(=O)CCCCC[C@@H]1NC(=O)[C@H]2CCCCN2C(=O)[C@H]([C@@H](C)CC)NC(=O)[C@H](Cc2cn(OC)c3ccccc23)NC1=O` was “active”; that for `Nc1nnns1` was “inactive”; that for `CNCC(O)c1ccc(O)cc1.CNCC(O)c1ccc(O)cc1.O=C(O)C(O)C(O)C(=O)O` (stereo not drawn) was “inactive”.
The value for `Br.CN1C2CC(OC(=O)C(CO)c3ccccc3)CC1C(O)C2` (racemic) was “inactive”; that for `CN1C(=O)NC(=O)/C(=C\C=C\c2ccco2)C1=O` was “inactive”.
With `C[C@H]1CN([C@@H](C)CO)C(=O)c2c(c3ccccc3n2C)-c2ccccc2CO[C@@H]1CN(C)C(=O)Oc1ccccc1` the entry was “inactive”.
On to `Cl.NNCc1ccccc1`, for which the cytotoxicity call was “inactive”.
With `C[C@@H]1CN([C@@H](C)CO)C(=O)CCCn2nncc2CO[C@@H]1CN(C)C(=O)Oc1cccc2ccccc12` the entry was “inactive”; with `N=C(N)NO`, “inactive”; with `COc1ccc(N=[N+]=[N-])cc1`, “inactive”.
The value for `O=C(c1ccccc1)C12CN3CN(CN(C3)C1)C2` was “inactive”; that for `CCC(C(=O)[O-])C1CCC(C)C(C(C)C(O)C(C)C(=O)C(CC)C2OC3(C=CC(O)C4(CCC(C)(C5CCC(O)(CC)C(C)O5)O4)O3)C(C)CC2C)O1.[Na+]` (stereo not drawn) was “active”; that for `CNCc1cccnc1` was “active”.
With `COc1cc2c3cc1Oc1c(OC)c(OC)cc4c1[C@@H](Cc1cccc(c1)Oc1ccc(c(O)c1)C[C@@H]3N(C)CC2)N(C)CC4` the entry was “inactive”; with `CCC1C2CC3C4N(C)c5ccccc5C45CC(C2C5O)N3C1O` (stereo not drawn), “inactive”.
On to `O=C1NC2(CCNCC2)C[C@@H]1c1ccncc1`, for which the cytotoxicity call was “inactive”.
The value for `O=[As]O[As]=O` (stereo not drawn) was “active”.
The value for `CN(C)C(=O)Oc1cccc([N+](C)(C)C)c1.COS(=O)(=O)[O-]` was “inactive”; that for `C[C@@H](CN)CC(=O)O` was “inactive”.
In the case of `CC(C)C[C@@H](N)C1(c2ccc(Cl)cc2)CCC1`, the cytotoxicity call is “inactive”.
With `O=C1NC(=S)NC(=O)C1CN1CCOCC1` the entry was “inactive”.
With `CC1OC(OC2C=C3CCC4C(CCC5(C)C(c6ccc(=O)oc6)CCC45O)C3(C)CC2)C(O)C(O)C1O` (stereo not drawn) the entry was “active”; with `c1csc(N2CCNCC2)n1`, “inactive”.
With `c1ccc2sc(C3(N4CCCCC4)CCCCC3)cc2c1` the entry was “inactive”; with `O=c1[nH]c2cc(N3CCNCC3)ccc2o1`, “active”; with `CN(C)C(=O)[C@@]1(Cc2ccccc2CN=[N+]=[N-])N=C(c2ccc(OCCCO)cc2)O[C@H]1c1ccccc1N=[N+]=[N-]`, “active”.
On to `C[C@H]1CN([C@@H](C)CO)C(=O)CCCn2cc(nn2)CO[C@@H]1CN(C)C(=O)Oc1cccc2ccccc12`, for which the cytotoxicity call was “inactive”.
On to `CC(=O)N[C@@H]1[C@H](O[C@@H]2O[C@H](C[C@@H](O)[C@H]3O[C@@H](n4ccc(=O)[nH]c4=O)[C@H](O)[C@@H]3O)[C@H](O)[C@H](O)[C@H]2NC(=O)/C=C/CCCCCCCCC(C)C)O[C@@H](CO)[C@H](O)[C@H]1O`, for which the cytotoxicity call was “active”.
The value for `N[C@H]1Cc2ccccc2[C@@H]1O` was “inactive”; that for `C[C@H]1CN([C@@H](C)CO)C(=O)CCCn2nncc2CO[C@@H]1CN(C)C(=O)Oc1cccc2ccccc12` was “inactive”.
The value for `NCCc1cccc2ccccc12` was “inactive”; that for `CC(=O)[O][Cd][O]C(C)=O` was “inactive”; that for `CN(C)C(=O)N[C@H]1CN[C@H]2CCCO[C@H]21` was “inactive”.
The value for `c1cnc(N2CCOC[C@@]3(CCCNC3)C2)cn1` was “inactive”; that for `CN1[C@@H]2CC[C@@H]1C[C@H](O)C2` (stereo partly drawn) was “inactive”; that for `NCCc1cc(O)c(O)cc1O` was “inactive”.
Regarding `[N-]=[N+]=NCc1ccccc1C[C@]1(C(=O)N2CCOCC2)N=C(c2ccc(OCCCO)cc2)O[C@H]1c1ccccc1N=[N+]=[N-]`, the cytotoxicity call is “active”.
For the compound `COC(=O)[C@H]1[C@H]2CO[C@@H]1CN2`, the cytotoxicity call was “inactive”.
The value for `COCCCNC(=O)C1[C@@H]2CC[C@H]1CNC2` (stereo partly drawn) was “inactive”.
In the case of `COC(=O)[C@H]1[C@H](CO)[C@H]2Cn3c(cccc3=O)[C@@H]1N2C(=O)C1CC1`, the cytotoxicity call was “inactive”.
The value for `CCNC1(c2cccs2)CCCCC1=O.Cl` (stereo not drawn) was “inactive”; that for `Oc1ccccc1N1CCNCC1` was “inactive”.
With `Cc1ccc(CC2(N)CC2)cc1` the entry was “inactive”; with `CC1=NCCN=C(C)C1N1CCOCC1`, “inactive”; with `CS(=O)(=O)c1ccc(C(=O)C2C(=O)CCCC2=O)c([N+](=O)[O-])c1`, “inactive”.
In the case of `C=CCN=C=S`, the cytotoxicity call is “active”.
The value for `CC(=O)[O][Hg][c]1ccccc1` was “active”.
With `CC(=O)Nc1ccc(Cl)cc1C` the entry was “inactive”; with `CCN(CC)C(=O)C1=NO[C@]2(CCNC2)C1`, “inactive”; with `O[C@@H]1[C@@H]2C[C@H]3[C@H]1N[C@@H]1C[C@@H]2[C@@H]3[C@H]1O`, “inactive”.
The value for `NC(Cc1ccccc1)Cc1ccccc1` was “inactive”; that for `CC=C1CC(C)C(O)(CO)C(=O)OCC2=CCN3CCC(OC1=O)C23` (stereo not drawn) was “inactive”; that for `Cl.NCC(CC(=O)O)c1ccc(Cl)cc1` (racemic) was “inactive”.
For `Nc1nc(=O)c2ncn([C@H]3O[C@@H](COP(=O)(O)OP(O)(O)=S)[C@H](O)[C@@H]3O)c2[nH]1`, the cytotoxicity call is “inactive”.
The value for `CC1CC(C)C(=O)C(C(O)CC2CC(=O)NC(=O)C2)C1` (stereo not drawn) was “active”.
The value for `COCCCNC(=O)[C@@]1(Cc2ccccc2CN=[N+]=[N-])N=C(c2ccc(OCCCO)cc2)O[C@H]1c1ccccc1CN=[N+]=[N-]` was “active”; that for `Cc1cccc(Cc2c[nH]cn2)c1C.Cl` was “inactive”.
With `O=C1CC2(CCNCC2)CN1` the entry was “inactive”.
In the case of `O=C(NCc1ccccc1)[C@H]1C[C@H]2CNC[C@H]1O2`, the cytotoxicity call was “inactive”.
With `CSC1=NN1c1cc(C)nc(N)n1` the entry was “inactive”; with `C=C[C@H]1CN2CC[C@@H]1C[C@@H]2CO`, “inactive”.
In the case of `C[C@@H]1CN([C@H](C)CO)C(=O)CCCn2nncc2CO[C@H]1CN(C)C(=O)Oc1ccc2ccccc2c1`, the cytotoxicity call was “inactive”.
With `Nc1ccccc1N1CCNCC1` the entry was “inactive”; with `c1ccc2cc3c(cc2c1)-c1cccc2cccc-3c12`, “active”.
The value for `C[C@@H]1CN([C@@H](C)CO)C(=O)CCCn2cc(nn2)CO[C@H]1CN(C)C(=O)Oc1cccc2ccccc12` was “inactive”; that for `C1CCN2C(C3N4CCCCN34)N2C1` (stereo not drawn) was “inactive”.
With `CN1CCCCC1c1ccc(-c2cccnc2)nc1.Cl` (stereo not drawn), the cytotoxicity call is “inactive”.
As for `CCCCOC(=O)c1ccccc1C(=O)OCCCC`, the cytotoxicity call was “active”.
With `O=C1C2CCN(CC2)C1(CO)CO` the entry was “inactive”.
With `C[C@H](CO)N1C[C@H](C)[C@@H](CN(C)C(=O)Oc2cccc3ccccc23)OCc2cnnn2CCCC1=O` the entry was “inactive”; with `NC[C@@H](CS(=O)(=O)O)c1ccc(Cl)cc1`, “inactive”.
Consider `CCC(=O)OC1CCC2C3CCC4=CC(=O)CCC4(C)C3CCC12C` (stereo not drawn), for which the cytotoxicity call is “inactive”.
With `C[C@@]1(C(=O)O)[C@H]2CC[C@@H](O2)[C@@]1(C)C(=O)O` the entry was “active”; with `C1CO[C@@]2(C1)CCNC2`, “inactive”.
With `O.O=c1ccc2cc(OC3OC(CO)C(O)C(O)C3O)c(O)cc2o1` (stereo not drawn) the entry was “inactive”; with `NC1=NC(=O)C2(CCNCC2)N1`, “inactive”.
